High-throughput results as filed in PubChem BioAssay.
Shown are actives, neighbours in structure and some others; about 4.8% of the full set was active somewhere.
DAX1 inh-1: DAX1 (NR0B1) inhibitors on StAR promoter, primary screen, cell-based, luminescence, SF-1 (NR5A1), full-length DAX-1; HEK293T StAR-luciferase reporter, SF-1/DAX-1 repression relief; 370,000 tested, 1.1% active; inhibition, % at 6.8 µM;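 active = inhibition above the mean over all tested compounds plus 3 SD, cut at about 3.6% in these data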;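 also: higher inhibition means more luminescence from relief of DAX-1 repression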
hcDAF-12 act: H. contortus DAF-12 nuclear receptor activators, primary screen, cell-based, luminescence, HEK293, lit1-tk-luc reporter; HEK293 hcDAF-12 lit1-tk-luc reporter; 0% DMSO, 100% Δ7-dafachronic acid; activation, % at 6.8 µM; 370,000 tested, 1.4% active; AID 652067, 2013;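 active = activation above the mean of all tested compounds plus 3 SD, cut at about 5.5% in these data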
DAX1 inh-2: DAX1 (NR0B1) inhibitors, primary screen, cell-based, HEK293, Gal4-DAX1, luciferase luminescence | Nuclear receptor subfamily 0 group B member 1 (Homo sapiens), P51843 | HEK293 Gal4-DAX1 luciferase reporter | inhibition, % at 6.75 µM | 340,000 tested, 0.99% active | AID 504766, 2011;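 active = inhibition above the mean over all tested compounds plus 3 SD, cut at about 4.2% in these data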;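 also: inhibition shows as a rise in luminescence from relieved DAX1 repression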
Target sequence (P51843 207-470 limits assumed): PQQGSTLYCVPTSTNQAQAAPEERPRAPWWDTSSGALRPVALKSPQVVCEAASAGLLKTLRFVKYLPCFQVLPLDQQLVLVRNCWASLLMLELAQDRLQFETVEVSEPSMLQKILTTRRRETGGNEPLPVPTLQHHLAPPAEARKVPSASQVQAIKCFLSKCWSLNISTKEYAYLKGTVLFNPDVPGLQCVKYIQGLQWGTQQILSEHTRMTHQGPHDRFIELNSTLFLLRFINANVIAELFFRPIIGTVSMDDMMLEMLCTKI
hgDAF-12 ag: H. glycines DAF-12 receptor agonists, primary screen, cell-based, luminescence, HEK293, GAL4 fusion, UAS-luciferase. Nuclear hormone receptor DAF-12 (Heterodera glycines), GAL4 fusion. HEK293 GAL4-hgDAF12 UAS-luciferase reporter, agonist luminescence; normalized to butyrate control. activation, % at 6.8 µM. 370,000 tested, 1.8% active. AID 687014, 2013;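 active = activation above a cutoff set at the mean of all screened compounds plus 3 SD, cut at about 10% in these data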
ssDAF-12 act: S. stercoralis DAF-12 nuclear receptor activators, primary screen, cell-based, luminescence, HEK293, GRIP1 co-expression, lit1-tk-luc | activation, % at 6.8 µM | 370,000 tested, 1% active | AID 652126, 2013 | HEK293 ssDAF-12/GRIP1 lit1-tk-luc reporter; % of 3 µM dafachronic acid response | Nuclear hormone receptor DAF-12 (Strongyloides stercoralis);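 active = activation above the mean over all tested compounds plus 3 SD, cut at about 0.9% in these data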
SMARCA2 activ: SMARCA2 (BRM) function activators, primary screen, cell-based, luminescence, high throughput | MG213 cells, MMTV-luciferase reporter, dexamethasone, overnight | activation, % at 9.1 µM | 370,000 tested, 1% active | AID 652017, 2013; in the data active = activation above about 7.8%
Of the large screens only hits and unclear results are named; the others gave an inactive call.

COc1cc(C(=O)NCc2ccc(OCCN(C)C)cc2)cc(OC)c1OC	none
COC(=O)[C@]12C[C@H](CC(=O)NCc3cccc(C(F)(F)F)c3)C(=O)N(Cc3ccc(Cl)cc3Cl)C1=C[C@H](COCc1ccccc1)O[C@@H]2C	none (no result: DAX1 inh-2)
COc1ccc(-n2c(=O)c3ccccc3n(CC(=O)c3ccccc3)c2=O)cc1OC	none
CC1=NN(c2nc(-c3ccc(C)cc3)cs2)C(=O)C1N=Nc1cccc(O)c1 (stereo not drawn)	none
CN(C)c1ccc(N=Cc2nc(-c3ccccc3)oc2OC(=O)c2cccc(Cl)c2)cc1	hgDAF-12 ag 11.6
CC/C(=N/NC(=O)c1ccc(Br)o1)c1ccc(Cl)cc1	hgDAF-12 ag 12
COc1ccc2c(=O)c3c(=O)n(CCc4ccccc4)c(C(C)C)nc3oc2c1	DAX1 inh-2 4.7
CCN1CCN(c2ncnc3c2cnn3-c2ccc(Cl)cc2)CC1	hgDAF-12 ag 12
CCC[C@@H](/C=C/C(=O)OC(C)(C)C)Sc1ccccc1OC	none (no result: DAX1 inh-2)
FC(F)(F)c1ccc(Oc2ccc(Cl)cc2Br)nc1	ssDAF-12 act 25
COc1cccc2c1[C@H](/C=C/c1ccccc1)[C@@H]([C@H](O)CO)OC2	none (no result: DAX1 inh-2)
COc1ccc(OC)c(C(=O)N/N=C/c2ccccn2)c1	DAX1 inh-2 4.6
O=C(N/N=C/c1cccnc1)c1cc(-c2ccc(Cl)cc2)nc2ccccc12	DAX1 inh-2 5.6
CN(C)c1nc(N/N=C/c2c[nH]c3ccccc23)nc(N2CCOCC2)n1	ssDAF-12 act 1.2
Cc1ccc(NC(=S)NNC(=O)CSc2nc3sc4c(c3c(=O)n2-c2ccccc2)CCCC4)cc1	none (no result: DAX1 inh-2)
COc1ccccc1OCc1cc(C(=O)N2CCN(C)C(c3ccccc3)C2)no1 (stereo not drawn)	DAX1 inh-1 4.2
C[C@H]1COc2cc(Br)ccc2S(=O)(=O)N1Cc1cn(Cc2ccco2)nn1	none (no result: DAX1 inh-2)
CNC(=S)Nc1cccc(C(C)=O)c1	none
O=C(CCc1ccccc1)c1ccc2c(c1)OCCCO2	none
COCCCn1c(=O)/c(=C\c2cccc(OC)c2OC)s/c1=C(/C#N)C(=O)Nc1ccc(C(=O)O)cc1	DAX1 inh-2 4.3
COC(=O)C[C@H]1CC[C@H]2[C@H](COc3ccc(NC(=O)Nc4ccccc4F)cc3C(=O)N2C)O1	SMARCA2 activ 7.9 (no result: DAX1 inh-2)
CC(=O)Nc1ccc(S(=O)(=O)NCc2cccnc2)cc1	hcDAF-12 act 6.0
N/C(=N\OC(=O)C1CCCCC1)c1ccccn1	hgDAF-12 ag 12
CCCOCc1ccc(O)c2ncccc12	hgDAF-12 ag 12.3
CCSc1nnc(NC(=O)c2ccccc2C)s1	DAX1 inh-1 4.4, hgDAF-12 ag 12.9
CCOC(=O)c1c(C)nc2sc3c(=O)n(-c4ccc(OC)cc4)cnc3c2c1-c1ccc(OC)cc1	none
COc1cccc(NC(=O)CSc2ccccn2)c1	hgDAF-12 ag 13
Cc1cccc(OCC(O)Cn2c(=N)n(CCN3CCCCC3)c3ccccc32)c1 (stereo not drawn)	SMARCA2 activ 7.8
CCc1cccc(NC(=O)CCc2nc(-c3cccs3)no2)c1	none
COCCNc1ccc(N2C(=O)C3CCCCC3C2=O)cc1[N+](=O)[O-] (stereo not drawn)	DAX1 inh-2 4.6
Cc1ccc(-c2nc3ncccn3c2NC(=O)Nc2ccc(OC(F)(F)F)cc2)cc1	none (no result: DAX1 inh-2)
Cc1ccc2nc(CN(C)C(=O)[C@H]3O[C@@H](n4cnc(C(N)=O)n4)[C@H](O)[C@@H]3O)[nH]c2c1	none (no result: DAX1 inh-2)
CCn1c(/C=C/c2cc[n+](C)cc2)nc2ccccc21	DAX1 inh-2 4.2
Cc1ccc2nc(N3CCN(Cc4nnnn4C4CCCC4)CC3)c(C#N)cc2c1	DAX1 inh-2 5.7
CCCCN(C)C(=O)CSc1nnc(-c2cccnc2)n1C1CCCCC1	none (no result: DAX1 inh-2)
O=C(Nc1ccccc1F)c1cccc(C(=O)Nc2ccccc2F)c1	none
CC1(C)CC(=O)c2sc(NC(=O)C(C)(C)C)nc2C1	ssDAF-12 act 1.5
O=C(Nc1ccc2nsnc2c1)NC1CCCCC1	hgDAF-12 ag 11.9
CC(=O)Nc1cc2c(cc1Cl)-c1ccc(F)cc1C2O (stereo not drawn)	ssDAF-12 act 1.5
O=C(Oc1ccc(/C=N/NC(=O)c2ccccc2O)cc1)c1ccccc1	none
O=C(N/N=C/c1cccc([N+](=O)[O-])c1)c1cnccn1	none
O=C(CN1CCc2onc(-c3cccc(-n4cc(CO)nn4)c3)c2C1=O)N1CCOCC1	none (no result: DAX1 inh-2)
O=C(NC1CCCCC1)C(C1CC1)n1c(=O)c(-c2ccco2)nc2ccccc21 (stereo not drawn)	ssDAF-12 act 1.9 (no result: DAX1 inh-2)
O=C(O)/C=C/C(=O)Nc1ccc(OCc2ccccc2)cc1	none
O=C(NCc1ccc(Cl)cc1)O[C@H]1CC[C@@]23CCCN2C(=O)CCC[C@H]3C1	none (no result: DAX1 inh-1, DAX1 inh-2, SMARCA2 activ)
O=C(O)C1Cc2[nH]cnc2C(c2ccccc2O)N1 (stereo not drawn)	hcDAF-12 act 6.0
CCN1CCc2c(OCC(=O)N3CCCCC3)cccc2C1=O	none
Cc1nc(-c2ccc(NC(=O)/C=C\C(=O)O)cc2)cs1	none
O=C(COc1ccccc1[N+](=O)[O-])Nc1ccc2c(c1)CCC2	DAX1 inh-1 4.5
Brc1ccc2nc(-c3ccc(CN4CCC(c5nc6ccccc6[nH]5)CC4)cc3)c(-c3ccccc3)nc2c1	none (no result: DAX1 inh-2)
CCc1ccc(N2C(=O)CC(N3CCN(c4ccccn4)CC3)C2=O)cc1 (stereo not drawn)	none
CCCCc1c(-c2ccccc2OC)ncn1Cc1c(F)cccc1F	none (no result: DAX1 inh-2)
O=C(NCC(=O)N(CCN1CCOCC1)C(C(=O)NC1CCCC1)c1cccs1)c1ccco1 (stereo not drawn)	DAX1 inh-2 4.7
CC1CCCCN1S(=O)(=O)c1ccc(C(=O)Nc2ccccc2-c2nc3ccccc3[nH]2)cc1 (stereo not drawn)	none
CNNC(=O)C(=O)NNS(=O)(=O)c1ccccc1	DAX1 inh-2 5.8
COc1ccc(/C=c2\sc3nc(-c4ccccc4OC)nn3c2=O)c(OC)c1	ssDAF-12 act 0.9
O=C(O)COCc1nc2ccccc2s1	none
COc1ccccc1C(=O)NC(=S)NNC(=O)c1sc2ccccc2c1Cl	none
CCc1nnc(NC(=O)c2ccc(C)o2)s1	none
COc1cc2ccc(=O)oc2cc1O	DAX1 inh-2 5.1
FC(F)(F)c1ccccc1Cc1c(-c2cccc(Cl)c2)nc2ccc(Br)cn12	none (no result: DAX1 inh-2)
O=C(Nc1ncc(Cc2ccccc2)s1)C1COc2ccccc2O1 (stereo not drawn)	DAX1 inh-1 4.2, hgDAF-12 ag 11
CCCC(=O)Oc1ccc(-c2nccc(C(OC)OC)n2)cc1	DAX1 inh-2 4.3
